Reference: PubChem BioAssay (NCATS)
Results filed as inconclusive are left out. Entries that show only a call come without a potency. Active and inactive are the calls of the source. Calls come from the whole dose curve; as a rule, active = well fitted curve in the direction sought with a large enough effect; inconclusive = small, poorly fitted or top-dose-only effect, or another doubt; inactive = no such curve, though single readings can be large; an effect the other way counts as inactive or inconclusive.

How the values were obtained:
[1] = target: Cellular tumor antigen p53 (Homo sapiens) (UniProt P04637); test: Primary qHTS for small molecule compounds that upregulate eGFP-tagged delta133p53alpha (in N-terminal) cells. (AID 2060322); details: NCI-H358 eGFP-delta133p53alpha fluorescence, 24 h; activation: stronger effect = higher value; note: nearly all actives have a fitted effect of over 75% in size; note: potency is the fitted concentration of half-maximal effect; for activation: series mostly up to about 56 µM
Sequence of Cellular tumor antigen p53 (Homo sapiens) (P04637 whole entry, looked up): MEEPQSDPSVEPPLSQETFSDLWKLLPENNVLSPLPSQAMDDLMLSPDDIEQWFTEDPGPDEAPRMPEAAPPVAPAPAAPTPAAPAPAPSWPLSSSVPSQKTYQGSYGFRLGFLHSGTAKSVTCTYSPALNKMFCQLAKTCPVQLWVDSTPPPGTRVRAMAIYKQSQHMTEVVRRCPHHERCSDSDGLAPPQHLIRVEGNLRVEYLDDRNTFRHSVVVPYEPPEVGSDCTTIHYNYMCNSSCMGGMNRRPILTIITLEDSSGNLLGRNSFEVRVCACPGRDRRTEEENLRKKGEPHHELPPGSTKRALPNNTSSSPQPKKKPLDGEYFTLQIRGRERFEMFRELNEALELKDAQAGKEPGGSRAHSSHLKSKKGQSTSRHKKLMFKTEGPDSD
Method in brief: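 NCI-H358 cells pre-induced 24 h with 10 ng/ml doxycycline to express N-terminal eGFP-delta133p53alpha, then dosed 24 h at 37C without doxycycline; fixed, Hoechst-stained, GFP intensity by laser scanning cytometry, normalized to DMSO (0%) and 57.5 uM 5-azacytidine (100%).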

[2] = target: Aldehyde dehydrogenase, mitochondrial (Homo sapiens) (UniProt P05091); test: qHTS for Inhibitors of the Aldehyde Dehydrogenase Family (ALDH2) Primary screen (AID 2061308); note: nearly all actives have a fitted effect of over 55% in size
[3] = target: Retinaldehyde dehydrogenase 3 (Homo sapiens) (UniProt P47895); test: qHTS for Inhibitors of the Aldehyde Dehydrogenase Family (ALDH1A3) Primary screen (AID 2061315)

SMILES | activation [1] | Potency [2] | Potency [3] | activity change, negative = inhibition [2] | activity change, negative = inhibition [3] | Potency [1]
CC1OC(OC2C(OC3C(O[C@H]4CC[C@@]5(C)C(CC[C@]6(C)C5CC=C5C7CC(C)(C)CC(O)[C@]7(C)CC[C@]56C)C4(C)C)OC(C(=O)O)C(O)C3O)OCC(O)C2O)C(O)C(O)C1O (stereo partly specified) | 3.57% (inactive) | inactive | inactive | – | – | –
CCN(CCNC(=O)Nc1ccccc1Br)c1cccc(C)c1 | 5.67% (inactive) | inactive | inactive | – | – | –
CC(C)(O)C1=CCC23COC(C2)C(O)(C(=O)O)CCC13 (stereo unspecified) | -6.87% (inactive) | inactive | inactive | – | – | –
COC1C(OC(=O)/C=C/C=C/C=C/C=C/C(=O)O)CCC2(CO2)C1C1(C)OC1CC=C(C)C (stereo unspecified) | 10.7% (inactive) | inactive | inactive | – | – | –
C[C@@H]1O[C@@H](OC[C@H]2O[C@@H](OCc3ccccc3)[C@H](O)[C@@H](O)[C@@H]2O)[C@H](O)[C@H](O)[C@H]1O | 15.3% (inactive) | inactive | inactive | – | – | –
CC(C)(O)C(O)C(=O)OCc1ccc(O[C@@H]2O[C@H](CO)[C@@H](O)[C@H](O)[C@H]2O)cc1 (stereo partly specified) | 8.4% (inactive) | inactive | inactive | – | – | –
C[C@]12CC[C@@H]3c4ccc(O)cc4CC[C@H]3[C@@H]1C[C@@H](O[C@@H]1O[C@H](C(=O)O)[C@@H](O)[C@H](O)[C@H]1O)[C@@H]2O | -6.33% (inactive) | inactive | inactive | – | – | –
Nc1nc2c(s1)CCN(Cc1ccc(Cl)cc1)CC2 | 19.1% (inactive) | inactive | inactive | – | – | –
COc1cccc(NC[C@@H](O)Cn2c3ccc(Br)cc3c3cc(Br)ccc32)c1 | 29.6% (inactive) | inactive | inactive | – | – | –
C[C@@H]1O[C@@H](O[C@H]2[C@H](O[C@H]3[C@H](O[C@H]4CC[C@@]5(C=O)C(CC[C@]6(C)C5CC=C5C7CC(C)(C)C[C@@H](O)[C@]7(C)CC[C@]56C)C4(C)C)O[C@H](C(=O)O)[C@@H](O)[C@@H]3O)OC[C@@H](O)[C@@H]2O)[C@H](O)[C@H](O)[C@H]1O (stereo partly specified) | -8.93% (inactive) | inactive | inactive | – | – | –
O=C(O)c1ccc(OC2OC(CO)C(O)C(O)C2O)cc1 (stereo unspecified) | -11.6% (inactive) | inactive | inactive | – | – | –
CC(=O)O[C@H]1[C@H](Oc2ccccc2COC(=O)C2(O)C=CCCC2=O)O[C@H](CO)[C@@H](O)[C@@H]1O (stereo partly specified) | -9.92% (inactive) | inactive | inactive | – | – | –
C[C@@H]1O[C@@H](O[C@@H]2[C@@H](O)[C@H](O[C@@H]3[C@@H](O)[C@@H](O)[C@H](O[C@H]4[C@H](OC(=O)[C@]56CCC(C)(C)C[C@H]5C5=CCC7[C@@]8(C)C[C@H](O)[C@H](O[C@@H]9O[C@@H](C)[C@H](O)[C@@H](O)[C@H]9O)[C@@](C)(CO)C8CC[C@@]7(C)[C@]5(C)C[C@H]6O)O[C@H](C)[C@H](O)[C@@H]4O)O[C@H]3C)OC[C@H]2O)[C@H](O)[C@H](O)[C@H]1O (stereo partly specified) | 19.6% (inactive) | – | – | 0.778% [at 11.2 µM] (inactive) | 5.2% [at 11.2 µM] (inactive) | –
CC(C)(O)C(=O)N1CCN(c2ccc(C(F)(F)F)c(C3=C(c4c[nH]c5ccccc45)C(=O)NC3=O)c2)CC1 | – | inactive | inactive | – | – | 26.9 µM (active)
C=C1CCC2[C@@](C)(C(=O)O)CCC[C@@]2(C)[C@@H]1CCc1ccoc1 (stereo partly specified) | 1.79% (inactive) | inactive | inactive | – | – | –
CC1C=CC2CCCCC2C1CCC1CC(O)CC(=O)O1 (stereo unspecified) | -0.893% (inactive) | inactive | inactive | – | – | –
C=C[C@](C)(O)CC[C@H]1C(C)=CC(=O)[C@H]2C(C)(C)CCC[C@]12C | 3.57% (inactive) | inactive | inactive | – | – | –
CC1CCCC[C@H]2C(=O)C=C[C@H](O)[C@@H]2CC(=O)O1 (stereo partly specified) | – | inactive | inactive | – | – | 23.9 µM (active)
CCN1C(C)(C)CC(Oc2ccc(C(=O)Nc3ccc(NC(=O)Nc4cc(C(C)(C)C)on4)cc3)nc2)CC1(C)C | – | inactive | inactive | – | – | 21.3 µM (active)
C=C1CC2(C(=O)O)CC1CCC2C1(C)CCCC2(C)C(=O)OC(O)C21 (stereo unspecified) | -6.87% (inactive) | inactive | inactive | – | – | –
C/C1=C\CC[C@H](C)CCO[C@@H]2O[C@H](CO[C@@H]3OC[C@](O)(COC1=O)[C@H]3O)[C@@H](O)[C@H](O)[C@H]2O | 18.8% (inactive) | inactive | inactive | – | – | –
CC1=CC(=O)C[C@H]2[C@@H]1CC[C@@H](C)[C@]21CO[C@H](c2ccoc2)C1=O | -3.82% (inactive) | inactive | inactive | – | – | –
